miR-21 act: qHTS Assay for Modulators of miRNAs and/orActivators of miR-21; 340,000 tested, under 10 active; AID 2288, 2010; HeLa miR-21 FLuc reporter, luciferase, 48 h; Potency, µM (top dose mostly 38.3 µM), inactives show top-dose activity change, positive = activation, usual class: activators;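 also: % of control where 0% means no effect; miR-21 action dims this reporter so a rising signal means less miR-21 action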
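Using DMEM plus 10% FBS, HeLa miR-21-FLuc cells are incubated with test compounds (final up to about 40uM) for 48 hours; firefly luciferase signal is then imaged following reagent-mediated lysis.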
Nrf2 inh: Nrf2 qHTS screen for inhibitors; A549 ARE-Fluc reporter, luciferase luminescence, 18-24 h; Potency, µM (series often up to 46 µM), for the others: at the top dose activity change, negative = inhibition, most hits filed as inhibitors; 2.1% of 360,000 active; AID 504444, 2011; also: potency is read from the fitted curve at half-maximal effect; % is scaled to controls: 0 for no effect and ±100 for the full control effect; nearly all actives have a fitted effect of over 60% in size
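Nrf2 function is reported as luminescence of an ARE-controlled luciferase in A549 cells. Compounds were tested at several concentrations, and a CellTiter-Fluor read on the same wells flagged cytotoxicity.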
A549 tox: Nrf2 qHTS screen for inhibitors: counterscreen for cytotoxicity; A549 ARE-Fluc cells, CellTiter-Fluor viability, 18-24 h; Potency, µM (doses to about 46 µM), inactives show at the top dose activity change, negative = cytotoxicity, usual class: inhibitors; 0.16% of 390,000 active; AID 504648, 2011; also: potency is read from the fitted curve at half-maximal effect; % is scaled to controls: 0 for no effect and ±100 for the full control effect
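A549 ARE_Fluc cells in 5% FBS OPTI-MEM were exposed to compounds in concentration-response for 18-24 h at 37 deg C. Viability was read by CellTiter-Fluor fluorescence (Ex 405/Em 525) after 30 min, before the luciferase read.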
Nrf2 ARE act: qHTS of Nrf2 Activators; AREc32 ARE-luciferase reporter (MCF7-derived line), luminescence, 24 h; Potency, µM (highest dose often 46.1 µM), inactives show at the highest dose activation, usual class: activators; 0.31% of 410,000 active; AID 624171, 2012; also: potency is read from the fitted curve at half-maximal effect; % of control where 0% means no effect; nearly all actives have a fitted effect of over 65% in size
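Cells of the AREc32 ARE-luciferase line are plated in OPTI-MEM containing 5% FBS and left overnight at 37 deg C. Compounds are pinned in, incubation continues 24 hr, and firefly luciferase signal is then measured.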
Mito fusion yeast: qHTS Assay for Small Molecule Inhibitors of Mitochondrial Division or Activators of Mitochondrial Fusion | S. cerevisiae fusion-defective mutant growth rescue, CellTiterGlo 48 h | Potency, µM (highest dose often 46.1 µM), inactives show top-dose growth rescue (activation), hits mostly activators | 0.23% of 320,000 active | AID 485298, 2010; also: potency is read from the fitted curve at half-maximal effect; % of control where 0% means no effect; nearly all actives have a fitted effect of over 45% in size
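Read-out: ATP-based luminescence (CellTiterGlo, 10 min ambient) reporting growth of fusion-defective ts yeast after 48 hours at 37C on glycerol/ethanol YPEG medium in the presence of compound.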
* = called active by the depositor; [ ] = dose if it differs, or a comment. A selection: hits, their analogues and other compounds. The true share with any hit is near 2.3%. Calls follow the shape of the dose curve; as a rule, active = well fitted curve in the direction sought with a large enough effect; inconclusive = small, poorly fitted or top-dose-only effect, or another doubt; inactive = no such curve, though single readings can be large; an effect the other way counts as inactive or inconclusive.

What do the screens show for `Cc1ccccc1N(C)S(=O)(=O)c1nnc(NC(=O)C(C)C)s1`?
miR-21 act: -2%; Nrf2 inh: inconclusive; A549 tox: -10%; Nrf2 ARE act: 0%

What do the screens show for `NC(=S)N/N=C\c1ccccc1OCc1ccccc1`?
miR-21 act: 20%; Nrf2 inh: -3%; A549 tox: 7%; Nrf2 ARE act: 8%; Mito fusion yeast: 16%

What do the screens show for `Cc1ccc(C)c(OCC(=O)Nc2ccncc2)c1`?
miR-21 act: 4%; Nrf2 inh: 5.2µM*; A549 tox: 3%; Nrf2 ARE act: 2%; Mito fusion yeast: 5%

Results for CCCCCCCCC(=O)N/N=C/c1cccc(Br)c1 ?
miR-21 act: 0%; Nrf2 inh: 21µM*; A549 tox: -12%; Nrf2 ARE act: 0%; Mito fusion yeast: 6%

How did Cc1ccc(C(=O)Nc2ccc(N3CCN(C(=O)c4ccco4)CC3)cc2)c(Cl)c1 do in these assays?
miR-21 act: -2%; Nrf2 inh: inconclusive; A549 tox: -1%; Nrf2 ARE act: 0%; Mito fusion yeast: -6%

How did Cc1ccc(Cn2ccc(NC(=O)c3noc4c3CCc3ccccc3-4)n2)cc1 do in these assays?
miR-21 act: 0%; Nrf2 inh: inconclusive; A549 tox: -2%; Nrf2 ARE act: 0%; Mito fusion yeast: -2%

What do the screens show for `Nc1[nH]c2cc([N+](=O)[O-])ccc2c1-c1ccccn1`?
miR-21 act: 11%; Nrf2 inh: -24%; A549 tox: 13µM*; Nrf2 ARE act: 3%; Mito fusion yeast: -18%

What do the screens show for `COc1ccc(-c2oc3ncn4nc(-c5ccccc5O)nc4c3c2-c2ccc(OC)cc2)cc1`?
miR-21 act: -7%; Nrf2 inh: -6%; A549 tox: -4%; Nrf2 ARE act: -1%

How did Cc1cccc(NC(=O)c2cc3n(n2)C(C(F)(F)F)CC(c2ccc4c(c2)OCO4)N3)c1 (stereo unspecified) do in these assays?
miR-21 act: 29%; A549 tox: -13%; Nrf2 ARE act: -1%; Mito fusion yeast: inconclusive

What do the screens show for `Oc1c(N=Nc2ccccc2)sc2ccccc12`?
miR-21 act: -11%; Nrf2 inh: 21%; A549 tox: 7%; Nrf2 ARE act: 2.8µM*; Mito fusion yeast: -1%

What do the screens show for `CS(=O)(=O)Nc1ccc(C2=NN(C(=O)c3cccc(F)c3)C(c3cccs3)C2)cc1` (stereo unspecified)?
miR-21 act: -6%; Nrf2 inh: 18µM*; A549 tox: inconclusive; Nrf2 ARE act: 3%; Mito fusion yeast: 2%

How did Cc1ccc(-n2cc(CNCCCn3ccnc3C)c(-c3ccc(F)cc3)n2)cc1 do in these assays?
miR-21 act: -4%; Nrf2 inh: -16%; A549 tox: 26µM*; Nrf2 ARE act: 4%; Mito fusion yeast: -8%

Results for Cc1ccc([N+](=O)[O-])cc1-c1[nH]c(-c2ccc(O)c(O)c2)nc1-c1ccccc1 ?
miR-21 act: 6%; Nrf2 inh: 21µM*; A549 tox: inconclusive; Nrf2 ARE act: 3%; Mito fusion yeast: 5%

How did CCC1CCc2nc3sc(C(=O)Nc4cccc(C(F)(F)F)c4)c(N)c3cc2C1 (stereo unspecified) do in these assays?
miR-21 act: -12%; Nrf2 inh: -6%; A549 tox: 3%; Nrf2 ARE act: 0%

Results for O=S(=O)(NCCNc1nc(-c2ccco2)nc2ccccc12)c1ccccc1 ?
Nrf2 inh: 12%; A549 tox: -3%

Results for O=C(COc1ccccc1)Nc1ccccc1Oc1ccccc1 ?
miR-21 act: -6%; Nrf2 inh: inconclusive; A549 tox: 22%; Nrf2 ARE act: -1%[9.22 µM]; Mito fusion yeast: inconclusive

How did N#Cc1c[nH]n2c(NC3CCCCC3)c(-c3ccccc3F)nc12 do in these assays?
miR-21 act: 2%; Nrf2 inh: -10%; A549 tox: -1%; Nrf2 ARE act: 0%

How did COc1ccc(N2N=NN(C(C)C)C2=C(Cl)c2nnnn2-c2ccc(OC)cc2)cc1 do in these assays?
Nrf2 inh: 24%; A549 tox: -3%; Nrf2 ARE act: 16µM*

How did Cc1ccc(S(=O)(=O)N2CCN(c3nc(-c4ccc(CN5CCOCC5)s4)nc4ccccc34)CC2)cc1 do in these assays?
Nrf2 inh: -2%; A549 tox: 4%

Results for O=C1c2cccc3c(O)ccc(c23)C(=O)N1Cc1ccccc1 ?
miR-21 act: -4%; A549 tox: 9%; Nrf2 ARE act: 2%; Mito fusion yeast: 18µM*

What do the screens show for `O=C(c1ccccc1F)N1CCN(c2cccc(C(F)(F)F)c2)CC1`?
miR-21 act: -4%; Nrf2 inh: 18µM*; A549 tox: inconclusive; Nrf2 ARE act: -1%; Mito fusion yeast: 0%

What do the screens show for `COC(=O)C1=C(N)Oc2cc(C)n(CC3CCCO3)c(=O)c2C1c1ccc(Cl)c(Cl)c1` (stereo unspecified)?
miR-21 act: 9%; Nrf2 inh: 21µM*; A549 tox: -22%; Nrf2 ARE act: 0%; Mito fusion yeast: 19%

What do the screens show for `CN(C)c1ccc(/C=C/c2cc[n+]([O-])cc2)cc1`?
miR-21 act: -47%; Mito fusion yeast: -8%

How did CC(=O)OCC(=O)C1CCC2C3CC=C4CC(O)CCC4(C)C3CCC12C (stereo unspecified) do in these assays?
Nrf2 inh: 10%; A549 tox: 0%; Nrf2 ARE act: 0%; Mito fusion yeast: 3.2µM*

What do the screens show for `COc1ccccc1NC(=O)COc1ccccc1`?
miR-21 act: -40%; Nrf2 inh: inconclusive; A549 tox: 5%; Nrf2 ARE act: 11µM*; Mito fusion yeast: 3%

How did Cc1ccc(S(=O)(=O)c2cnc(-c3ccccc3)[nH]c2=O)cc1 do in these assays?
Nrf2 inh: 6%; A549 tox: -2%

How did CCOC(=O)CSc1nc2cc(S(=O)(=O)Nc3ccccc3OC)ccc2o1 do in these assays?
miR-21 act: 0%; Nrf2 inh: 9%; A549 tox: -5%; Nrf2 ARE act: -1%; Mito fusion yeast: 2%

How did Cc1nn(Cc2ccc(Cl)c(Cl)c2)c(C)c1NC(=O)c1cc(-c2ccc3c(c2)OCO3)on1 do in these assays?
miR-21 act: -4%; Nrf2 inh: 12µM*; A549 tox: inconclusive; Nrf2 ARE act: 4%; Mito fusion yeast: -7%

How did O=c1cc(-c2ccccc2F)[nH]c2cc3c(cc12)OCO3 do in these assays?
Mito fusion yeast: -12%

Results for COc1ccc(C(=O)Nc2cccc(OCc3cc(=O)n4c5c(sc4n3)CCCC5)c2)cc1 ?
miR-21 act: -1%; Nrf2 inh: 8%; A549 tox: 1%; Nrf2 ARE act: 2%

How did CC(C)C(=O)Nc1cccc(COc2ccc(CN(Cc3ccccc3)C(=O)OC(C)(C)C)cc2)c1 do in these assays?
Nrf2 inh: 16µM*; A549 tox: -4%; Nrf2 ARE act: 4%

How did Cc1ccc(NC(=O)c2cc(-c3ccc4c(c3)OCO4)on2)cc1 do in these assays?
miR-21 act: -6%; Nrf2 inh: 9%; A549 tox: 1%; Nrf2 ARE act: 0%; Mito fusion yeast: -4%
